In PubChem BioAssay (Tox21):
“And” between values parts separate entries of the source, which are not always exact repeats. Equal entries are not always repeated. Records with an inconclusive call do not appear. Where a structure was tested more than once in an assay, its records may differ in their call. The source made the active and inactive calls. Unless noted, the call rests on the fitted dose curve.

Columns and labels:
[1] = Nuclear factor erythroid 2-related factor 2/antioxidant responsive element (Nrf2/ARE) small molecule agonists: qHTS cell viability counter screen in human keratinocytes (AID 1919968; active means well fitted cell-killing curve with a large enough effect in the repeat runs; further: nearly all actives have a fitted effect of over 55% in size; further: potency means the concentration at half of the fitted maximal effect)
Method in brief: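 Seed 1,500 KeratinoSens cells per well, then incubate 5 h at 37 C/5% CO2. Add compounds in DMSO and incubate 23 h. Add CellTiter-Fluor, wait 1 h and read fluorescence.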

[2] = Nuclear factor erythroid 2-related factor 2/antioxidant responsive element (Nrf2/ARE) small molecule agonists: luciferase reporter gene qHTS assay in human keratinocytes (AID 1919969); further: nearly all actives have a fitted effect of over 35% in size; further: potency means the concentration at half of the fitted maximal effect
[3] = molecular target: Gonadotropin-releasing hormone receptor (Homo sapiens) (UniProt P30968); experiment: Human gonadotropin-releasing hormone receptor (GnRHR) small molecule agonists, calcium flux assay in GnRHR-HEK293 cells (AID 1920063); further: nearly all actives have a fitted effect of over 35% in size; further: potency means the concentration at half of the fitted maximal effect
Method in brief: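 Cells: HEK293 stably expressing human GnRHR. Steps: overnight (18 h) culture, 1 h calcium dye loading at 37 C, compound addition, kinetic fluorescence read at 480/540 nm. Each compound tested at 15 concentrations in triplicate.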

[4] = p53 small molecule agonists, cell-based qHTS assay with human liver microsomes (AID 1963577)
Method in brief: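 Cells carrying a p53-responsive bla reporter were rested 5 h (37 C, 5% CO2) before compound transfer. Human liver microsomes plus NADPH, 0.5 mg/mL final apiece, supplied metabolism during the 16 h 37 C exposure.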

[5] = p53 small molecule agonists, cell-based qHTS assay with rat liver microsomes (AID 1963578)
Method in brief: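 Fluorescence from a beta-lactamase reporter under a p53 response element was measured after cells had been incubated 16 h at 37 C with test compound and rat liver microsomes plus NADPH (0.5 mg/mL final each).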

[6] = p53 small molecule agonists, cell-based qHTS assay with human liver microsomes: qHTS cell viability counter screen (AID 1963579); further: nearly all actives have a fitted effect of over 45% in size; further: potency means the concentration at half of the fitted maximal effect
Method in brief: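 Seed p53RE-bla cells at 4,000 per well; incubate 5 h at 37 C; add compound, human liver microsomes and NADPH; incubate 16 h at 37 C; add CellTiter-Glo; after 30 min at room temperature, read luminescence.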

[7] = p53 small molecule agonists, cell-based qHTS assay with rat liver microsomes: qHTS cell viability counter screen (AID 1963580); further: nearly all actives have a fitted effect of over 45% in size; further: potency means the concentration at half of the fitted maximal effect
Method in brief: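 HCT-116 p53RE-bla, 4,000 cells/well, 5 h pre-incubation; cpd + rat liver microsomes 0.5 mg/mL + NADPH 0.5 mg/mL (final); 16 h, 37 C; CellTiter-Glo, 30 min RT; luminescence.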

[8] = p53 small molecule agonists, cell-based qHTS assay: qHTS cell viability counter screen (AID 1963581); further: nearly all actives have a fitted effect of over 45% in size
Method in brief: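 Cells: HCT-116 with p53 response element-driven beta-lactamase. Treatment: 16 h, 37 C, compounds in DMSO. Read: CellTiter-Glo luminescence after 30 min RT.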

[9] = p53 small molecule agonists, cell-based qHTS assay (AID 1963582; active means well fitted activation curve with a large enough effect in the signal ratio in the repeat runs, not every such curve was filed as active; the % refers to the signal ratio)
Method in brief: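 Quantitative HTS in p53RE-bla cells: after a 5 h settling period, compounds delivered in DMSO were left on cells for 16 h at 37 C, and reporter induction was measured as fluorescence following 2 h substrate loading.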

[10] = molecular target: 5-hydroxytryptamine receptor 2A (Homo sapiens) (UniProt P28223); experiment: 5-hydroxytryptamine receptor 2A (HTR2A) small molecule antagonists, cell-based qHTS assay (AID 1963586); further: nearly all actives have a fitted effect of over 45% in size
Method in brief: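 Antagonist-mode intracellular calcium assay: DOI (4 nM) added after 5 min compound pre-incubation at room temperature to dye-loaded HTR2A-CHO cells. Fluorescence followed for 3 min, sampled every second.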

[11] = molecular target: Muscarinic acetylcholine receptor M1 (Homo sapiens) (UniProt P11229); experiment: Cholinergic receptor muscarinic 1 (CHRM1) small molecule antagonists, cell-based qHTS assay (AID 1963588); further: nearly all actives have a fitted effect of over 40% in size
Method in brief: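 CHRM1-CHO calcium-flux assay, antagonist mode. Cells were seeded 18 h, dye-loaded 1 h at 37 C and given compound for 5 min at RT, then acetylcholine was added at 50nM. FDSS fluorescence was read 3 min; 15 concentrations, three runs.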

[12] = molecular target: Muscarinic acetylcholine receptor M1 (Homo sapiens) (UniProt P11229); experiment: Cholinergic receptor muscarinic 1 (CHRM1) small molecule agonists, cell-based qHTS assay (AID 1963589); further: nearly all actives have a fitted effect of over 35% in size; further: potency means the concentration at half of the fitted maximal effect
Method in brief: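 Agonist-mode qHTS in CHO cells stably carrying human muscarinic M1. Intracellular calcium is tracked by fluorescence every second after compound transfer; each compound runs at 15 concentrations in three independent runs.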

[13] = cAMP Responsive Elements (CRE) small molecule agonists, cell-based qHTS assay (AID 1963590)
Method in brief: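 Agonist mode qHTS in CRE-bla HEK 293T cells: compounds dosed from DMSO for 3 h at 37 C/5% CO2, followed by LiveBLAzer B/G FRET substrate for 2 h at room temperature.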

[14] = cAMP Responsive Elements (CRE) small molecule antagonists, cell-based qHTS assay (AID 1963591; active means well fitted inhibition curve with a large enough effect in the signal ratio in the repeat runs, not every such curve was filed as active; the % refers to the signal ratio)
Method in brief: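 Antagonist mode: test compounds are co-incubated with the adenylyl cyclase activator NKH477 (0.25 uM final) on CRE-bla HEK293T cells for 3 h at 37 °C, followed by LiveBLAzer substrate loading.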

[15] = molecular target: Beta-2 adrenergic receptor (Homo sapiens) (UniProt P07550); experiment: Adrenergic beta2 receptor (ADRB2) small molecule agonists, cell-based qHTS assay (AID 1963593);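 further: CHO cells stably overexpressing human ADRB2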
Method in brief: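 CHO cells stably over-expressing ADRB2 were plated overnight at 37C, then dosed with compounds plus a stimulation mix containing 100uM IBMX and 25uM Ro-20-1724 for 0.5hr at room temperature. cAMP was measured by HTRF competition, 1hr.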

[16] = molecular target: D(2) dopamine receptor (Homo sapiens) (UniProt P14416); experiment: Dopamine D2 receptor (DRD2) small molecule agonists, cell-based qHTS assay (AID 1963594); further: nearly all actives have a fitted effect of over 35% in size
Method in brief: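 cAMP accumulation in DRD2-HEK293 cells measured by HTRF after 1 h detection; compounds added 10 min before NKH477 (200nM […]) forskolin-analogue stimulation, 30 min at room temperature, with Ro20-1724 present at 0.1 mM final.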

[17] = molecular target: D(2) dopamine receptor (Homo sapiens) (UniProt P14416); experiment: Dopamine D2 receptor (DRD2) small molecule antagonists, cell-based qHTS assay (AID 1963595; active means well fitted inhibition curve with a large enough effect in the signal ratio in the repeat runs, with a control signal flat; the % refers to the signal ratio)
Method in brief: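 DRD2-HEK293; 0.1 mM Ro20-1724; cpd 10 min RT; NKH477 200 nM + quinpirole 12 nM, 30 min RT; HTRF cAMP (cAMP-d2/anti-cAMP cryptate), 665/620 nm ratio after 1 h.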

[18] = molecular target: 5-hydroxytryptamine receptor 2A (Homo sapiens) (UniProt P28223); experiment: 5-hydroxytryptamine receptor 2A (HTR2A) small molecule agonists, cell-based qHTS assay (AID 1963587); further: nearly all actives have a fitted effect of over 30% in size; further: potency means the concentration at half of the fitted maximal effect
Method in brief: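 Kinetic calcium-flux fluorescence (2 min, 1 sec intervals) after compound addition in agonist mode. HTR2A-CHO cells were cultured 18 h, then dye-loaded 1 h at 37 C.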

[19] = G protein-coupled receptor (GPCR) small molecule agonists, calcium flux assay: HEK293 wild type cell line counter screen (AID 1920065)
Method in brief: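 Counter-screen of the Tox21 10K library for non-specific calcium release: dye-loaded cells received compounds in DMSO and were monitored by kinetic fluorescence (480/540 nm, 3 min). Fifteen concentrations, run in triplicate.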

[20] = molecular target: Beta-2 adrenergic receptor (Homo sapiens) (UniProt P07550); experiment: Adrenergic beta2 receptor (ADRB2) small molecule antagonists, cell-based qHTS assay (AID 1963592); further: series mostly up to about 92 µM; nearly all actives have a fitted effect of over 50% in size
Method in brief: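 Cells (CHO, stable ADRB2 overexpression) incubated 18-20hr at 37C; compounds added from DMSO; agonist mix (1nM isoproterenol, 100uM IBMX, 25uM Ro-20-1724) added; 0.5hr RT; d2-cAMP and anti-cAMP-cryptate added; 1hr RT; 665/615 nm read.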

Measured: Potency

Sequence of Beta-2 adrenergic receptor (Homo sapiens) (P07550 whole entry, looked up): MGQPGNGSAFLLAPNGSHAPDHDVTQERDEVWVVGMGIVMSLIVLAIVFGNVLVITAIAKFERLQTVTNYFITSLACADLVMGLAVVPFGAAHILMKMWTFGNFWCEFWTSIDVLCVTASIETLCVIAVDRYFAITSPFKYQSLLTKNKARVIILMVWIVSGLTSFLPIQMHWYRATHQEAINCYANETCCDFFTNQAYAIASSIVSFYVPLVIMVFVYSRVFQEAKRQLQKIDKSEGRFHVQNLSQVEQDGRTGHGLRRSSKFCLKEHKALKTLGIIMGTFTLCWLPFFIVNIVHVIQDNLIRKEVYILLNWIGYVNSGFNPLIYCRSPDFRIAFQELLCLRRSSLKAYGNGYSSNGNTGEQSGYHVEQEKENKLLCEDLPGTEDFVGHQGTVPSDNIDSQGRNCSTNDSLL
Sequence of Gonadotropin-releasing hormone receptor (Homo sapiens) (P30968 whole entry, looked up): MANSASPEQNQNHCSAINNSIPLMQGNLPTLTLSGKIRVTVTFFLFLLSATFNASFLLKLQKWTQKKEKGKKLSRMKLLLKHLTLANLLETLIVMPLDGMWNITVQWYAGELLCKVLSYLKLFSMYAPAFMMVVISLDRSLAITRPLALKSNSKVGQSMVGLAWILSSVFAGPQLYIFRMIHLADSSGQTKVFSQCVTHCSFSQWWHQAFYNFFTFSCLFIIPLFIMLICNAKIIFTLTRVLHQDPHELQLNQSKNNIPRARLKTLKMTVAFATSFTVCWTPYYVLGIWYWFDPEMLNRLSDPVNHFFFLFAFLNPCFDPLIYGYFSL
Sequence of D(2) dopamine receptor (Homo sapiens) (P14416 whole entry, looked up): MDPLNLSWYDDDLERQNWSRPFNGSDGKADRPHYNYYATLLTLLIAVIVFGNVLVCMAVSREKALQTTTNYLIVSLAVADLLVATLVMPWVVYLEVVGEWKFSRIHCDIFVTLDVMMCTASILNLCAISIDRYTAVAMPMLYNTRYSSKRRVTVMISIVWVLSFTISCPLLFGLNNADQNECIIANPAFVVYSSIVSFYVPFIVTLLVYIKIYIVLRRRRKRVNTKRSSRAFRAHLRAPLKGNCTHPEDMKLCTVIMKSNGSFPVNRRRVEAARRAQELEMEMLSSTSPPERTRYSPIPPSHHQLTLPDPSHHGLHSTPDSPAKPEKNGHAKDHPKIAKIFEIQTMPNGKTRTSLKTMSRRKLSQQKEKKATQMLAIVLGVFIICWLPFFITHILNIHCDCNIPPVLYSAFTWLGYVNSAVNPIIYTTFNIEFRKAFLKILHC
Sequence of 5-hydroxytryptamine receptor 2A (Homo sapiens) (P28223 whole entry, looked up): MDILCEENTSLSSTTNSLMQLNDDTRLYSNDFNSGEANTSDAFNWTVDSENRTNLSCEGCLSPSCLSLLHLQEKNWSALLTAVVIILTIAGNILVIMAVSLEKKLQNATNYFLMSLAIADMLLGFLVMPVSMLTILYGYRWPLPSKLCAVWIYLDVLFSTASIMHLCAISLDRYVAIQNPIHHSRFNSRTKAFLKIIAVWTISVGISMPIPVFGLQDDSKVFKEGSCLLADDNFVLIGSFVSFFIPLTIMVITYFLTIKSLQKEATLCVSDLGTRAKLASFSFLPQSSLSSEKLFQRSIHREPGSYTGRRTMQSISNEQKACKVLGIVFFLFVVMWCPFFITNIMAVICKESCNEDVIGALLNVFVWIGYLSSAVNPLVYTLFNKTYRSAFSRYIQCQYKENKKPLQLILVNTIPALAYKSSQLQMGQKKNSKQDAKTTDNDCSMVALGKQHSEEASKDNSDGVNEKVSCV
Sequence of Muscarinic acetylcholine receptor M1 (Homo sapiens) (P11229 whole entry, looked up): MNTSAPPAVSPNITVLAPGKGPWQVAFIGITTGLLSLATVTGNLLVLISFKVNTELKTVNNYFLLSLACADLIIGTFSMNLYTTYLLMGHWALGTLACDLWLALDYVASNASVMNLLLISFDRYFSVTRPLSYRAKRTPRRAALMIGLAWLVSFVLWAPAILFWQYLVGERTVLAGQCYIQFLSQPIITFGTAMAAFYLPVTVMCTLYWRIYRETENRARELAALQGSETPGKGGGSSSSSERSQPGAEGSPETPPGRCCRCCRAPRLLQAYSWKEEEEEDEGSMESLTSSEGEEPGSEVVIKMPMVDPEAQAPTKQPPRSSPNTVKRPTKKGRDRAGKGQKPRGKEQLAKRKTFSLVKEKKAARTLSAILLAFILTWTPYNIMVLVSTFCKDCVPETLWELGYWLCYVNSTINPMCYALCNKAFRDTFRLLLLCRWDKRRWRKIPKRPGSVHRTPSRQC

C=CCCCCCCCCO
not listed: [18] | [19] | [20]
inactive: all other assays above

COc1ccccc1N=Nc1c(S(=O)(=O)O)cc2cc(S(=O)(=O)O)cc(NC(C)=O)c2c1O
active: [1] 40.7 µM
not listed: [9] | [15] | [16] | [17] | [19] | [20]
inactive: all other assays above

O=S(=O)(O)c1ccc(N=Nc2c(O)ccc3cc(S(=O)(=O)O)ccc23)cc1
active: [1] 30.8 µM
not listed: [4] | [5] | [9] | [15] | [16] | [17] | [19] | [20]
inactive: all other assays above

NNC(=O)c1cccc(C(=O)NN)c1
not listed: [17]
inactive: all other assays above

CCCCC(CC)COCCC#N (configuration not stated)
not listed: [4] | [10] | [16] | [19]
inactive: all other assays above

CCCCCC(C)=O
inactive and 27.3 µM (active): [2]
inactive and 28.9 µM (active): [7]
inactive and 12.9 µM (active): [6]
not listed: [15]
inactive: all other assays above

CC(=O)OCCC1CCCCC1
not listed: [15]
inactive: all other assays above

OC[C@H]1O[C@@H]2O[C@H]3[C@H](O)[C@@H](O)[C@@H](O[C@H]4[C@H](O)[C@@H](O)[C@@H](O[C@H]5[C@H](O)[C@@H](O)[C@@H](O[C@H]6[C@H](O)[C@@H](O)[C@@H](O[C@H]7[C@H](O)[C@@H](O)[C@@H](O[C@H]8[C@H](O)[C@@H](O)[C@@H](O[C@H]1[C@H](O)[C@H]2O)O[C@@H]8CO)O[C@@H]7CO)O[C@@H]6CO)O[C@@H]5CO)O[C@@H]4CO)O[C@@H]3CO
inactive: [1] | [2] | [3] | [6] | [7] | [8] | [13] | [14] | [20] | [16] | [17]

O=C1OC2(c3cc(Br)c(O)c(Br)c3Oc3c2cc(Br)c(O)c3Br)c2c(Cl)c(Cl)c(Cl)c(Cl)c21
active: [1] 4.86 µM and 18.6 µM | [3] 39 µM and 23.6 µM | [18] 17.4 µM and 33.4 µM | [12] 49.1 µM and 33.4 µM
not listed: [4] | [5] | [9] | [14] | [19]
inactive: all other assays above

C=CC(=O)OCCCCCCCC
not listed: [15] | [17]
inactive: all other assays above

CCOC(=O)CCC(C)=O
not listed: [15]
inactive: all other assays above

CCOC(=O)n1ccn(C)c1=S
not listed: [4] | [9] | [10] | [11] | [12] | [18] | [19]
inactive: all other assays above

CC1(C)C2=CCCC(C)(C)[C@]23CC[C@H]1C3
not listed: [16]
inactive: all other assays above

Cc1cc(C)cc(O)c1
inactive: all assays above

CC(=O)OCc1ccccc1
not listed: [4] | [5] | [9] | [19]
inactive: all other assays above

C1COC1
inactive: all assays above
